Our source for the growth values is PubChem BioAssay (NCI).

Common to all, as to experiment: NCI-60 one-dose screen, 48 h (100 = growth as untreated, 0 = no growth, -100 = all killed)
Holding throughout (details): 10 µM unless noted

The subject of test [1] is DU-145 prostate.
Test [2] concerns K-562 leukemia.
For test [3], the system named is MALME-3M melanoma.
Test [4] has as its system MDA-MB-231 breast.
In test [5] the test system is RXF 393 renal.
Test [6] concerns SF-268 CNS.
Test [7] deals with SF-295 CNS.
For test [8], the system named is SF-539 CNS.
The test system of test [9] is UACC-257 melanoma.
Test [10] has as its system M14 melanoma.
The test system of test [11] is HCT-15 colon.
For test [12], the system named is HT29 colon.
Test [13] deals with SNB-75 CNS.
Test [14] deals with SNB-19 CNS.
Test [15] concerns U251 CNS.
Test [16] deals with PC-3 prostate.
In test [17] the test system is SK-MEL-5 melanoma.
The subject of test [18] is UACC-62 melanoma.
Test [19] has as its system LOX IMVI melanoma.
The subject of test [20] is SK-MEL-28 melanoma.

Each structure is given as a SMILES string. The panel holds about 83,000 compounds, 20% with a hit somewhere; the sample as a whole holds those more often.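 A percent growth of 40 corresponds to 60% growth inhibition; 0 means no net growth; -100 means all cells died. Active threshold: below 10.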 Unmarked numbers belong to inactive results. The source made the active and inactive calls.

For the compound `CCc1cc2c(cc1Cl)nc1c(=O)[nH]c(=O)nc-1n2CCOCC(C)(C)C`, the growth in [1] was 94.5%; in test [2], 57.4%; in test [3], -9.68% (active); in test [4], 67.2%; in [5], 75.5%; in test [6], 88.1%. For the same compound, the growth in test [7] is 71.8%; in test [8], 84.2%; in test [9] it was 73.3%; in test [10] it was 61.8%; in test [11], 58.3%; in test [12], 58.5%. Moreover, the growth in test [13] is 97%; in [14], 91%; in test [15], 83.4%; in [16], 68%; in test [17], 39.6%; in [18] it was 76.1%. The growth was 71.9% in [19] and 97.2% in test [20].

On to `CCCCCc1ccc(S(=O)(=O)Nc2cc(-c3csc(N)n3)ccc2OC)cc1`, for which the growth in [1] is 107%; in test [2] it was 83.9%; in test [3], 96.1%; in test [4] it was 92%; in [5], 99.7%; in [6] it was 94.7%. Moreover, the growth in test [7] is 84.8%; in test [8] it was 89.7%; in test [9] it was 107%; in test [10] it was 103%; in test [11], 81.8%; in test [12], 114%. Further, the growth is 103% in [13]; 91.3% in test [14]; 95.8% in [15]; 90.8% in [16]; 84.8% in test [17]; 75.9% in [18]. Besides, the growth is 107% in test [19] and 111% in test [20].

Turning to `Fc1ccc(-c2cn3c(-c4c[nH]c5ccc(Br)cc45)csc3n2)cc1`, the growth in test [1] is 67.4%; in test [2] it was 90.3%; in test [3], 51.4%; in test [4], 15.5%; in test [5], 79.6%; in test [6] it was 50.9%. Further, the growth is 64.1% in test [7]; 34.3% in test [8]; 93.5% in test [9]; 67.4% in test [10]; 77.8% in test [11]; 97.9% in test [12]. Also, the growth was -7.44% (active) in test [13]; 52.6% in [14]; 47.8% in test [15]; 73.6% in test [16]; 95.2% in test [17]; 65.7% in [18]. Moreover, the values for the growth in test [19] and in [20] were 13.1% and 87.8%, respectively.

As for `N#Cc1c(-c2cccs2)cc(-c2cnccn2)nc1SCC(=O)N/N=C/c1ccc(Cl)cc1`, the growth in test [1] is 104%; in [2], 96.7%; in [3], 115%; in [4], 94.9%; in [5], 92.2%; in test [6] it was 102%. Further, the growth in test [7] is 98.7%; in test [8], 100%; in test [9], 110%; in [10], 111%; in test [11], 98.5%; in test [12], 104%. In addition, the growth in test [13] was 95.8%; in test [14] it was 105%; in [15], 100%; in test [16], 93.9%; in test [17] it was 101%; in test [18], 91.3%. Besides, the growth in test [19] was 92%; in [20], 110%.

With `CNC(=O)c1cc(N2CCc3cc(NC(=O)Nc4ccc(N5CCOCC5)c(C(F)(F)F)c4)ccc32)ccn1`, the growth in test [1] was 27.2%; in [2], 7.92% (active); in [3], 25.8%; in test [4] it was 47.6%; in test [5], -6.79% (active); in test [6], 47.8%. Further, the growth in test [7] was -21% (active); in test [8], 24.1%; in [9] it was 59.1%; in test [10] it was 17%; in test [11] it was 5.54% (active); in test [12], 28.5%. In addition, the growth in test [13] is 38.6%; in [14], 23.1%; in [15], 29.2%; in [16], 7.98% (active); in [17] it was 12.9%; in [18] it was -29.8% (active). Also, the values for the growth in test [19] and in test [20] were 12.5% and 49.8%, respectively.

For `Oc1ccc(-c2nc3ccc(/C(=N\N=C\c4ccc(Cl)cc4)c4ccccc4)cc3[nH]2)cc1`, the growth in [1] was 88.3%; in [2], 70.8%; in [3] it was 101%; in test [4] it was 91.1%; in test [5], 93.5%; in [6], 90.9%. For the same compound, the growth is 82.6% in test [7]; 87% in test [8]; 92% in [9]; 63.5% in test [10]; 71.1% in test [11]; 75.4% in [12]. Moreover, the growth in [13] was 93.4%; in test [14], 91.7%; in test [15], 86.6%; in test [16] it was 52.9%; in test [17], 84.1%; in test [18], 84.1%. Moreover, the growth in test [19] is 57.4%; in test [20], 91%.

As to `COC(=O)CCCNCCCn1ccc2cc(NCc3cccc(-c4ccccc4)c3C)ccc21`, the growth in test [1] was 86.2%; in test [2], -1.36% (active); in test [3] it was 75.2%; in test [4] it was 68.3%; in test [5], 71.9%; in [6] it was 82.9%. The growth in test [7] is 64.5%; in [8], 77.8%; in [9] it was 81.6%; in test [10], 68.1%; in [11], 55.5%; in [12], 90.7%. The growth in test [13] was 68.9%; in [14], 82.4%; in [15], 64.8%; in [16], 58.4%; in [17] it was 92.8%; in test [18], 83.4%. For the same compound, the growth was 4.91% (active) in test [19] and 75.9% in [20].
